{"source": "PubChem BioAssay AID1326", "about": "(NMMLSC, 2008)", "note": "Hit rate of the full screen: of about 190,000 compounds, about 130 (0.068%) were called active. For the sample, actives were picked, then their nearest neighbours and some compounds at random. A number with no mark means an inactive call. Rule as the data show it: active = inhibition above about 40%; inactive = the rest.", "data": [{"target": "ATP-dependent translocase ABCB1 (Homo sapiens) (UniProt P08183)", "sequence (P08183 whole entry, looked up)": "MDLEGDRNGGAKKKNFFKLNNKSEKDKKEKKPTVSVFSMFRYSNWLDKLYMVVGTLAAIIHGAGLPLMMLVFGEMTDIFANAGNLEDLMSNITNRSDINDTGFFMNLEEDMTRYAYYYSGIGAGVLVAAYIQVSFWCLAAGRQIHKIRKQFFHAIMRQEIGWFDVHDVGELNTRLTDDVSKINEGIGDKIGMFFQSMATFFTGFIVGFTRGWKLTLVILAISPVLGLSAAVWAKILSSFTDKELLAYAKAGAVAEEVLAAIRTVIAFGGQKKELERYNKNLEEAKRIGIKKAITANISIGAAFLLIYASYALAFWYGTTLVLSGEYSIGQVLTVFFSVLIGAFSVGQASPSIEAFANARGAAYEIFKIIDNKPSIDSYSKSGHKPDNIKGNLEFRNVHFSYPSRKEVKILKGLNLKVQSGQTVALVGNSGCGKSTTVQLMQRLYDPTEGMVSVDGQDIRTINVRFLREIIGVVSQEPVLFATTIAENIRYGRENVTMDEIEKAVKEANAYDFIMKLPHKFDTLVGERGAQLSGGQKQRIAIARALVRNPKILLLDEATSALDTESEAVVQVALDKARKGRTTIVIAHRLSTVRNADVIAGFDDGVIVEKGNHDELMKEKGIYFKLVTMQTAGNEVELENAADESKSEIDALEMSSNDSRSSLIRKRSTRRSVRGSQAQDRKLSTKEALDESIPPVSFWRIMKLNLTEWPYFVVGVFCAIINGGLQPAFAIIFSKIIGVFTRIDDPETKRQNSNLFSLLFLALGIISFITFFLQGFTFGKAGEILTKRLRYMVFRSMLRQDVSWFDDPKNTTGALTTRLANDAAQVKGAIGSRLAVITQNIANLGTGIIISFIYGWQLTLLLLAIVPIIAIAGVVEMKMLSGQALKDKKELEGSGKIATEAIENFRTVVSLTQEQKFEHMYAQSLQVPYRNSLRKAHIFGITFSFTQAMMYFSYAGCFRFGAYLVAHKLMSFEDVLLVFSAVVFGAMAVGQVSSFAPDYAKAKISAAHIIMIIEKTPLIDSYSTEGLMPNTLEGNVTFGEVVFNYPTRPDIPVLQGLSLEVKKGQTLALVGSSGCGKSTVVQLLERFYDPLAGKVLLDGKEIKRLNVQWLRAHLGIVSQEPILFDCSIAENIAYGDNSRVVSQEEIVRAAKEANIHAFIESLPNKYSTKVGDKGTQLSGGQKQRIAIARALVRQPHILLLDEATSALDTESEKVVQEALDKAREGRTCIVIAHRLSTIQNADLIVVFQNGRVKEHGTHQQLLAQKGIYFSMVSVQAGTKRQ", "experiment": "blockers of ABCB1-mediated dye efflux – cell-based, multiplex, flow cytometry, ABCG2 counter-screen, primary screen (AID 1326);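 also: 0% = vehicle and 100% = reference inhibitor; higher value means more JC-1 retained so stronger ABCB1 efflux block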", "conditions": "CCRF-Adr cells, JC-1 efflux, at 6.6 µM, hits give high values", "values": [{"smiles": "COc1cccc(OC)c1C(=O)OCC(=O)/C(C#N)=C(\\C)N", "inhibition": "0.08%"}, {"smiles": "O=C(Cc1c[nH]c2ccccc12)N/N=C/c1cccc(F)c1", "inhibition": "-0.1%"}, {"smiles": "CCCn1nc(NS(=O)(=O)c2ccccc2)c2cc3cc(C)ccc3nc21", "inhibition": "0.68%"}, {"smiles": "CC1CN(CCCOc2ccccc2-c2ccccc2)CC(C)O1", "note": "(stereo not given)", "inhibition": "3.45%"}, {"smiles": "Cc1ccc(C(=O)N/C(=C/c2cccnc2)C(=O)O)cc1", "inhibition": "0.02%"}, {"smiles": "Cc1nnsc1C(=O)Nc1cccc(Cl)c1C", "inhibition": "0.41%"}, {"smiles": "CCC(=O)/C=C1\\Sc2ccccc2N1CC", "inhibition": "0.19%"}, {"smiles": "CN(CCOc1ccccc1)Cc1nc2cc(Cl)ccc2c(=O)[nH]1", "inhibition": "0.26%"}, {"smiles": "CC(=O)Nc1ccccc1OC(C)C(=O)N1CCC(C)CC1", "note": "(stereo not given)", "inhibition": "0.05%"}, {"smiles": "c1ccc(CN=C2Nc3ccccc3CS2)nc1", "inhibition": "0.26%"}, {"smiles": "O=C(N/N=C/c1ccc([N+](=O)[O-])o1)c1cccc(S(=O)(=O)N2CCOCC2)c1", "inhibition": "1.78%"}, {"smiles": "Cc1cccc2cc(CN(Cc3ccc4c(c3)OCO4)Cc3nnnn3C3CCCC3)c(=O)[nH]c12", "inhibition": "7.85%"}, {"smiles": "Cc1c(C(=O)c2cccc([N+](=O)[O-])c2)c2ccccn2c1CCC#N", "inhibition": "2.01%"}, {"smiles": "CCC1CCCCN1S(=O)(=O)Cc1ccccc1Cl", "note": "(stereo not given)", "inhibition": "2.08%"}, {"smiles": "O=C(NCCc1ccccc1)C1CCC(Cn2c(=O)c3ccccc3n(Cc3cccnc3)c2=O)CC1", "note": "(stereo not given)", "inhibition": "4.02%"}, {"smiles": "COCC(C)NCc1cc(Br)ccc1OC", "note": "(stereo not given)", "inhibition": "0.42%"}, {"smiles": "CCc1nnc(NC(=O)CSc2nnnn2-c2cccc(C(C)=O)c2)s1", "inhibition": "0.21%"}, {"smiles": "CCOc1ccc2nc(NC(=O)c3cc([N+](=O)[O-])ccc3N3CCOCC3)sc2c1", "inhibition": "-1.41%"}, {"smiles": "Cc1nc(S(=O)(=O)c2ccc(Br)cc2)nc2c1CCC2", "inhibition": "0.58%"}, {"smiles": "Cc1ccccc1C1=NC(C(F)(F)F)(C(F)(F)F)c2c(n(-c3ccc(F)cc3)c(=O)[nH]c2=O)N1", "inhibition": "0%"}, {"smiles": "CN(C)C(=O)N1CCNCC1", "inhibition": "-0.13%"}, {"smiles": "COCCNC(=S)N/N=C/c1c(C)[nH]c2ccccc12", "inhibition": "-0.55%"}, {"smiles": "CCCNCc1cc(OCC)c(OCC(=O)Nc2ccccc2)cc1Br", "inhibition": "0.07%"}, {"smiles": "O=S(=O)(Cc1ccccc1)c1nc2ccccc2n1Cc1ccccn1", "inhibition": "1.49%"}, {"smiles": "CCOc1ccc(C(=O)Nc2cccc(SC)c2)cc1", "inhibition": "0.08%"}, {"smiles": "CC(CNC(=O)c1ccc(N)cc1)NC(=O)c1ccc(N)cc1", "note": "(stereo not given)", "inhibition": "-0.82%"}, {"smiles": "Cc1cc(C)cc(NC(=O)COC(=O)c2cc(C)oc2C)c1", "inhibition": "1.39%"}, {"smiles": "NC(=O)COC(=O)c1sc2cc(F)ccc2c1Cl", "inhibition": "-0.04%"}, {"smiles": "COCCn1c(C)cc(C(=O)CSc2nc3ccccc3c(=O)n2C(C)COC)c1C", "note": "(stereo not given)", "inhibition": "2.97%"}, {"smiles": "Cc1ccc(C)c(NS(=O)(=O)c2ccc(OCC(=O)NCc3cccnc3)cc2)c1", "inhibition": "-0.02%"}, {"smiles": "Cc1ccc2nc(-c3cccnc3)c(NC3CCCC3)n2c1", "inhibition": "1.9%"}, {"smiles": "Cc1ccc(-n2c(SCC(=O)Nc3ncc(Cl)cc3Cl)nc3ccccc32)cc1", "inhibition": "56.9% (active)"}, {"smiles": "Cc1c(C(=O)NCCCc2ccccc2)cccc1[N+](=O)[O-]", "inhibition": "0.92%"}, {"smiles": "CCOC(=O)C1=C(C)NC(=S)NC1c1cccs1", "note": "(stereo not given)", "inhibition": "-0.3%"}, {"smiles": "Cc1nc(CC(=O)NNS(=O)(=O)c2ccc(F)c(Cl)c2)cs1", "inhibition": "1.15%"}, {"smiles": "CCOCCCn1c(NN)nc2ccccc2c1=O", "inhibition": "0.54%"}, {"smiles": "COC(=O)c1ccc(C(NC(=O)OCc2ccccc2)/C(C)=C/[C@@H](C)C(=O)NCc2ccc(OC)c(OC)c2)cc1", "note": "(stereo not given in full)", "inhibition": "9.15%"}, {"smiles": "CC(C)CN1CCNC(=O)C1CC(=O)N(C)CC1CCOCC1", "note": "(stereo not given)", "inhibition": "0.15%"}, {"smiles": "O=C(Oc1c(-c2ccco2)oc2ccccc2c1=O)c1cccnc1", "inhibition": "1.71%"}, {"smiles": "Nc1nc(SCC(=O)NN(c2ccccc2)c2ccccc2)n[nH]1", "inhibition": "0.84%"}, {"smiles": "CCS(=O)(=O)c1ccc(O)c(NC(=O)COc2ccc(Cl)cc2)c1", "inhibition": "0.2%"}, {"smiles": "O=C(COC(=O)c1ccccc1C(=O)N1CCN(c2ccccc2)CC1)NCc1ccccc1", "inhibition": "1.33%"}, {"smiles": "CC1=CC(=C(C#N)c2nc3ccccc3s2)C=C(C)N1c1ccc(F)cc1F", "inhibition": "-0.7%"}, {"smiles": "COC(=O)CCC(=O)N1CCCC(CO)(Cc2ccccc2)C1", "note": "(stereo not given)", "inhibition": "0.1%"}, {"smiles": "CCOc1cnc(C(=O)NNC(=O)c2ccccc2Br)o1", "inhibition": "-0.12%"}, {"smiles": "CSc1ncccc1C(=O)N1CCCC(CCC(=O)NCc2ccccc2F)C1", "note": "(stereo not given)", "inhibition": "-0.56%"}, {"smiles": "Cc1sc2nc(COC(=O)C(NC(=O)c3ccc(Cl)cc3Cl)C(C)C)[nH]c(=O)c2c1C", "note": "(stereo not given)", "inhibition": "-0.58%"}, {"smiles": "CN(c1ccccc1)S(=O)(=O)c1cc(C(=O)OCC(=O)N2CCN(C(=O)c3ccco3)CC2)ccc1Cl", "inhibition": "0.19%"}, {"smiles": "O=C1N/C(=N\\N=C\\c2ccco2)SC1Cc1ccc(F)cc1", "note": "(stereo not given)", "inhibition": "-0.31%"}, {"smiles": "CC(C)OCCCNC(=O)c1ccc(C2SCC(=O)N2Cc2ccco2)cc1", "note": "(stereo not given)", "inhibition": "1.04%"}, {"smiles": "CCC(c1nnnn1C1CCCC1)N(Cc1cccs1)Cc1cc2cccc(C)c2[nH]c1=O", "note": "(stereo not given)", "inhibition": "6.67%"}, {"smiles": "COc1ccc(Br)cc1/C=N/Nc1ccc(Cl)c(C(=O)O)c1", "inhibition": "-0.4%"}, {"smiles": "COC(=O)c1c(C(=O)OC)c(-c2cccc(C)c2)n2c1CS(=O)C2", "note": "(stereo not given)", "inhibition": "0.19%"}, {"smiles": "c1ccc2c(c1)OCCOCCOCCO2", "inhibition": "0.51%"}, {"smiles": "CC(=O)Cc1nsc(NC(=O)c2ccc(Cl)cc2Cl)n1", "inhibition": "-0.31%"}, {"smiles": "C#CCOCCOCCOCCNc1nc(N2CCN(C(=O)[C@H](CCCCN)n3cc([C@@H](N)C(C)CC)nn3)CC2)nc(N2CCN(C(=O)[C@H](Cc3ccc(O)cc3)n3cc([C@@H](N)C(C)CC)nn3)CC2)n1", "note": "(stereo not given in full)", "inhibition": "0.44%"}, {"smiles": "CNC(=S)N1CCC(NC(=O)C(Cc2ccc(F)cc2)NC(C)=O)CC1", "note": "(stereo not given)", "inhibition": "0.7%"}, {"smiles": "COc1ccc(CNC(=O)COC(=O)/C=C/c2ccc(S(=O)(=O)N3CCOCC3)cc2)cc1", "inhibition": "-0.38%"}, {"smiles": "COc1cccc(NC(=S)NC(=O)c2c(Cl)c(C)nn2C)c1", "inhibition": "-0.45%"}, {"smiles": "C=CCn1c(SCC(=O)c2ccc(Br)cc2)nnc1C(C)NC(=O)Cc1ccc(OC)cc1", "note": "(stereo not given)", "inhibition": "1.19%"}]}]}
